# Reference: PubChem BioAssay (NCI)
# The panel holds about 79,000 compounds, 15% with a hit somewhere; the sample as a whole holds those more often. A number with no mark means an inactive call. Activity calls are given as the source filed them. Rule as the data show it: active = growth inhibition above about 70%; inactive = the rest.
# Key:
# [1] = NCI Yeast Anticancer Drug Screen. Data for the rad50 strain (AID 155);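 also: 0% = growth of vehicle-only cultures of the same strain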; conditions: S. cerevisiae rad50 strain growth inhibition, hits give high values
# Summary of the method: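 Growth of the mutant yeast was measured after compound exposure and referenced to vehicle-treated cultures.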
# [2] = NCI Yeast Anticancer Drug Screen. Data for the mec2-1 strain (AID 157); conditions: S. cerevisiae mec2-1 strain, hits give high values
# Summary of the method: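 Yeast mec2-1 mutant treated with compound. Readout: growth inhibition vs vehicle controls.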
# [3] = NCI Yeast Anticancer Drug Screen. Data for the sgs1 mgt1 strain (AID 161);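 also: 0% = growth of cultures given vehicle only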; conditions: S. cerevisiae sgs1 mgt1 strain, hits give high values
# Summary of the method: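 Genetically altered yeast, compound exposure, growth inhibition relative to vehicle.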
# [4] = NCI Yeast Anticancer Drug Screen. Data for the cln2 rad14 strain (AID 165);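 also: 0% = growth equal to vehicle treated cultures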; conditions: S. cerevisiae cln2 rad14 strain, hits give high values
# Summary of the method: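 cln2 rad14 yeast strain; compound exposure; growth inhibition read vs vehicle controls.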
# [5] = NCI Yeast Anticancer Drug Screen. Data for the bub3 strain (AID 167); conditions: S. cerevisiae bub3 mutant strain, hits give high values
# Summary of the method: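 Whole-cell yeast assay. The mutant strain was incubated with compounds, and growth inhibition was determined by comparison with vehicle-treated cells.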
# [6] = NCI Yeast Anticancer Drug Screen. Data for the mlh1 rad18 strain (AID 175); conditions: S. cerevisiae mlh1 rad18 strain growth inhibition, hits give high values
# Summary of the method: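 Yeast w/ defined DNA-repair lesions; compound exposure; growth vs vehicle controls → % inhibition.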
# [7] = at 5.0 µM (retest, dose inferred, filed as 0.5)
# [8] = at 50.0 µM (retest, dose inferred, filed as 5.0)
SMILES,"growth inhibition [1, 7]","growth inhibition [1, 8]",growth inhibition ([1]; at 50.0 µM),"growth inhibition [2, 7]","growth inhibition [2, 8]",growth inhibition ([2]; at 50.0 µM),"growth inhibition [3, 7]","growth inhibition [3, 8]",growth inhibition ([3]; at 50.0 µM),"growth inhibition [4, 7]","growth inhibition [4, 8]",growth inhibition ([4]; at 50.0 µM),"growth inhibition [5, 7]","growth inhibition [5, 8]",growth inhibition ([5]; at 50.0 µM),"growth inhibition [6, 7]","growth inhibition [6, 8]",growth inhibition ([6]; at 50.0 µM)
COc1ccc2nc3c4c(nccc4c2c1)-c1ncccc1C3=O,93% (active),97% (active),89.2% (active),31%,98% (active),87.5% (active),43%,97% (active),90.8% (active),61%,97% (active),90.6% (active),58%,96% (active),89.5% (active),–,–,–
O=C(NOC(=O)c1ccccc1)c1ccccc1,93% (active),98% (active),99.3% (active),64%,99% (active),99.5% (active),82% (active),99% (active),99.5% (active),31%,99% (active),99.3% (active),65%,99% (active),99.3% (active),93% (active),99% (active),99.3% (active)
C1=C(c2ccccc2)c2ccccc2C1,0%,29%,75.2% (active),-23%,17%,63.4%,-13%,12%,48%,23%,19%,50%,-12%,18%,58.9%,5%,57%,49.9%
Cc1oc2c(C)c3oc(=O)cc(C)c3cc2c1CCl,27%,94% (active),54.4%,32%,97% (active),75.5% (active),27%,95% (active),87% (active),19%,89% (active),67.5%,41%,97% (active),84.1% (active),–,–,–
CC(=O)c1ccc2c(c1)CCc1ccccc1-2,2%,85% (active),12.5%,-33%,49%,-8.9%,2%,55%,36.1%,2%,8%,52.5%,45%,89% (active),30.4%,1%,79% (active),15.9%
CCOC(=O)C1(C)CCCC1N (stereo not given),-1%,52%,-37.3%,2%,93% (active),-35%,-4%,42%,-17.6%,21%,94% (active),53.1%,14%,98% (active),-5.45%,14%,82% (active),15.7%
Clc1ccc(-n2ncc3c(NCCCN4CCOCC4)ncnc32)cc1,3%,82% (active),56%,6%,70% (active),62.1%,1%,81% (active),82.8% (active),19%,62%,35.4%,16%,77% (active),47.4%,9%,79% (active),75.6% (active)
On1c(-c2ccccc2)nc2ccccc2c1=S,32%,39%,86.5% (active),41%,43%,86.7% (active),47%,95% (active),37%,28%,95% (active),25.4%,50%,94% (active),90.2% (active),39%,43%,84.5% (active)
Cc1nc(Sc2nc3ccc([N+](=O)[O-])cc3s2)sc1C,-8%,86% (active),88.2% (active),-12%,90% (active),86.5% (active),-2%,92% (active),84.1% (active),-9%,85% (active),46%,-12%,88% (active),57.3%,-13%,90% (active),93.6% (active)
CC1(C)OCC(COC(c2ccccc2)(c2ccccc2)c2ccccc2)O1 (stereo not given),-7%,14%,21.1%,-6%,12%,4.65%,-9%,2%,-0.5%,-4%,16%,-33%,-2%,63%,40.2%,-5%,28%,43.6%
O=C1Nc2ccc(Br)cc2C1=O,-8%,95% (active),96.9% (active),-31%,64%,99.7% (active),-5%,42%,99.8% (active),-6%,36%,66.9%,-13%,98% (active),99.4% (active),–,–,–
O=C(Nc1cccc(C(F)(F)F)c1)Oc1ccc(Cl)c2cccnc12,77% (active),98% (active),89.8% (active),66%,99% (active),91.8% (active),98% (active),99% (active),92.8% (active),90% (active),98% (active),88.9% (active),94% (active),99% (active),91.7% (active),71% (active),99% (active),91.7% (active)
COc1ccc(Nc2nc3ccc(C(F)(F)F)cc3nc2C(=O)O)cc1,10%,51%,30.6%,13%,46%,42.9%,21%,22%,40.6%,31%,37%,68.3%,7%,12%,60.5%,9%,48%,54.5%
CC1CC(C)(C)OB(OC(C)CC(C)(C)OB2OC(C)CC(C)(C)O2)O1 (stereo not given),-4%,-35%,9.6%,-1%,-39%,15.7%,-4%,-35%,22.6%,2%,-43%,83% (active),1%,-33%,17.7%,0%,-34%,-32.9%
COc1cccc2c1C(=O)c1c(O)c3c(c(O)c1C2=O)C[C@@](O)(C(=O)CO)C[C@@H]3OC1CC(OC(C)=O)C(OC(C)=O)C(C)O1 (stereo not given in full),71% (active),98% (active),86.8% (active),36%,99% (active),87.5% (active),37%,99% (active),90% (active),41%,99% (active),88.7% (active),42%,99% (active),88.9% (active),48%,97% (active),91.6% (active)
O=[N+]([O-])c1ccc2c(c1)Cc1ccccc1-2,15%,-11%,63.5%,-10%,-25%,9.35%,8%,5%,25.2%,-2%,-20%,-13.5%,0%,-59%,-17.2%,20%,2%,67.2%
Cc1cc(C(=O)c2ccc(Cl)cc2)ccc1O,0%,4%,72.4% (active),-4%,-2%,57.5%,0%,4%,85.9% (active),-6%,-9%,46%,-3%,0%,24.8%,-1%,-2%,70.5% (active)
COc1ccc(OC)c(Cc2cnc3nc(N)nc(N)c3c2C)c1,21%,35%,67.5%,18%,74% (active),19.7%,12%,36%,41.5%,9%,19%,6.45%,13%,19%,29.1%,–,–,–
COc1cc(-c2ccc(-[n+]3nc(-c4ccc([N+](=O)[O-])cc4)nn3-c3ccc([N+](=O)[O-])cc3)c(OC)c2)ccc1-[n+]1nc(-c2ccc([N+](=O)[O-])cc2)nn1-c1ccc([N+](=O)[O-])cc1,95% (active),94% (active),89.5% (active),98% (active),98% (active),91.4% (active),94% (active),96% (active),90.2% (active),96% (active),97% (active),88.5% (active),97% (active),97% (active),90.2% (active),97% (active),96% (active),90% (active)
C=C(C)C1CC2(C)C(C)CC(O)CC2C(OC(=O)C=C(C)C)C1O (stereo not given),26%,73% (active),78.3% (active),12%,58%,69.1%,21%,78% (active),79.8% (active),17%,25%,47%,15%,78% (active),80.1% (active),–,–,–
